# Screening data (PubChem BioAssay)
# An excerpt weighted towards active compounds, which were near 3.5% of everything screened.
# GPR151 activ = activators of human GPR151; activation, % at 11.2 µM; 1% of 650,000 active; AID 1508602; PathHunter beta-arrestin GPR151 cells, luminescence; in the data active means activation above about 4.9%;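 further: 0% = median of compound wells and 100% = cells with positive control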
# TEAD-YAP inh = TEAD-YAP interaction inhibition. inhibition, % at 9.12 µM. HEK-TIYL cells, TEAD-Gal4/YAP UAS-luciferase luminescence. 1.4% of 640,000 active; in the data active means inhibition above about 32%;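 further: 0% = median of test compound wells and 100% = reference inhibitor wells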
# MITF primary = human MITF inhibition, primary screen | 0.91% of 650,000 active | O75030 | AID 1259374 | inhibition, % at 2.6 µM | AlphaScreen MITF homodimerization, bead proximity signal; in the data active means inhibition above about 50%;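 further: 0% = vehicle wells with protein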
# Target sequence (O75030 whole entry, looked up): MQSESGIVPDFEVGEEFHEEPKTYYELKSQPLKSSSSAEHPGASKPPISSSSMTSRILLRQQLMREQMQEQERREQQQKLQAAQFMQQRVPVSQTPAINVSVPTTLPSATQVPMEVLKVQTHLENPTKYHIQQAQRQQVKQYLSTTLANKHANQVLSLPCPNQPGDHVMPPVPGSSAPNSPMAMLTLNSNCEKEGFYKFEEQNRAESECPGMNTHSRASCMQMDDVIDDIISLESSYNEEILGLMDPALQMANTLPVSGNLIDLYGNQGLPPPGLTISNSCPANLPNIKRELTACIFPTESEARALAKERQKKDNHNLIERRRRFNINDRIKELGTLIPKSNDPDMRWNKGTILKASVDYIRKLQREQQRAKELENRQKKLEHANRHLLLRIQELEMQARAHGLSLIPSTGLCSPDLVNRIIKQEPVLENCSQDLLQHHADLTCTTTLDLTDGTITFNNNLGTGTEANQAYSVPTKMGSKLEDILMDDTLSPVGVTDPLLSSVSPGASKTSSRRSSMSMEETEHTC
# FBW7 activator = activators of human E3 ligase FBW7; Q969H0; AID 1259310; 0.13% of 650,000 active; normalized activity (activation), % at 26.1 µM; AlphaScreen FBW7–phospho-cyclin E peptide binding, activator screen; in the data active means normalized activity above about 1.9%;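 further: purified mutant Fbw7 with reduced substrate affinity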
# The depositor's hits bear a star; ! = not confirmed by another sample.
SMILES,GPR151 activ,TEAD-YAP inh,MITF primary,FBW7 activator
COc1ccc(C)cc1NC(=O)c1cc(S(=O)(=O)NC2CCCC(C)C2C)ccc1F (configuration not stated),0.8,11.3,10.4,0.1
CC(C)CC(=O)Nc1ccc(-c2nc3cccnc3s2)cc1,-3.2,53.8*,15.6,0.0
Nc1ccc(C(=O)OCc2nc3cc4ccccc4cc3[nH]2)cc1,-1.5,48.2*,-2.1,0.4
O=C(OCCOc1ccc(Br)cc1)c1cccnc1Cl,0.8,3.7,-5.8,0.0
C/C(=N/NC(=O)c1ccc([N+](=O)[O-])cc1)c1ccc(O)cc1O,-1.4,84.0*,-7.1,-1.0
CCN=c1scc(-c2ccccc2F)n1/N=C/c1ccc2c(c1)OCCO2,-8.0,51.0*,13.7,-0.5
COCCCNC(=O)CN(Cc1ccccc1)S(=O)(=O)c1ccc(Cl)cc1,-0.7,-3.4,5.5,0.1
CCOC(=O)c1sc2nc(SCc3c(F)cccc3Cl)n(CC3CCCO3)c(=O)c2c1C (configuration not stated),1.2,-2.2,1.9,0.0
C/C(=N\NC(=O)c1cccc([N+](=O)[O-])c1)c1cccs1,-0.4,2.2,-3.0,0.0
CC(C)(C)c1ccc(C(=O)Nc2ccc(O)cc2C(=O)O)cc1,-0.7,33.7*,18.2,-0.6
CC(NC1CCN(c2cccc(NC(=O)c3ccncc3)c2)CC1)c1ccc(Cl)cc1 (configuration not stated),0.1,35.8*,15.8,-0.1
Fc1ccc(-c2cnc3ccc(NCCc4ccccn4)nn23)cc1,0.0,68.0*,17.5,0.1
COc1cccc(CN2CCN(Cc3cccs3)C(CCO)C2)c1 (configuration not stated),0.2,-5.2,-3.2,-0.1
Cc1cc(C)c2nc(SCC(=O)Nc3sccc3C(N)=O)cc(C)c2c1,1.2,44.7*,-3.8,0.1
CCN(CC)S(=O)(=O)c1ccc2oc(=S)n(CN3CCCC(O)C3)c2c1 (configuration not stated),0.0,3.3,-9.3,0.3
Cc1ccc(F)cc1Nc1ncnc2ccccc12,-0.7,4.0,10.4,0.0
c1nc2nc3c(c(Nc4ccc5c(c4)OCCO5)n2n1)CCC3,0.9,39.8*,-7.1,-0.2
COc1ccc(-c2cn3ccccc3n2)cc1,-8.9,66.3*,4.7,-0.1
CC1=NN(c2ccccc2)C(=O)C12C1C=CC(C1)C2(C(F)(F)F)C(F)(F)F (configuration not stated),0.2,14.6,5.8,0.6
O=C(CCNc1c(N2CCCC2)c(=O)c1=O)NCCc1ccccc1,3.1,-6.0,18.7,0.7
COc1ccc(-c2csc(Nc3cccc(Cl)c3C)n2)cc1OC,0.2,-0.6,-7.5,-0.3
COc1ccccc1NC(=O)CN(c1ccccc1OC)S(C)(=O)=O,-0.9,5.2,-0.1,0.0
COc1ccc(-c2nc3cc(C)ccc3o2)cc1,-7.4,69.5*,0.4,0.0
FC(F)(F)c1cnc(Nc2ccccn2)cc1Nc1ccccn1,-0.6,54.2*,4.2,-0.2
O=C(NC1CC1)c1ccc(-c2nc(NCCCN3CCCC3=O)c3ncn(-c4ccccc4)c3n2)cc1,0.3,63.7*,1.3,-0.1
SMILES,GPR151 activ,TEAD-YAP inh,MITF primary,FBW7 activator
O=C(Nc1ccc(S(=O)(=O)Nc2ccccc2)cc1)c1ccccc1Br,-0.1,14.9,12.5,0.1
O=C(/C=C/c1ccco1)NC(=S)Nc1ccc(NC(=O)c2ccco2)cc1,-1.8,68.8*,27.0,0.2
CCN(C(=O)c1ccc(C)c([N+](=O)[O-])c1)c1ccccc1,-0.1,5.0,-2.6,0.1
CCOC(=O)C1CCN(C(=O)Nc2ccc(NC(=O)C3CCN(C(=O)OCC)CC3)cc2)CC1,0.8,-2.8,3.9,6.1*
CC(=O)c1ccc(OCC(=O)NCC2Cc3c(F)ccc(-c4ccncc4)c3O2)cc1 (configuration not stated),3.6,32.8*,-0.4,0.2
CC(C)(C)c1ccc(-c2csc(NC(=O)c3cc([N+](=O)[O-])ccc3Cl)n2)cc1,0.4,42.7*,2.6,0.1
O=C(c1ccccn1)N1CCN(C(=O)c2ccccn2)CC1,-0.3,2.2,-11.1,0.0
Cc1ccc(NC(=O)CC2c3ccccc3Oc3ccccc32)nc1,-0.3,52.2*,15.4,0.3
CCc1c(C#N)c(N)nc(SCC#N)c1C#N,-0.1,-36.9,-5.5,2.3*
Cc1ccc(C(C[N+](=O)[O-])c2c[nH]c3ccccc23)o1 (configuration not stated),-1.1,53.6*,-0.1,0.0
O=C(CN1CCOCC1)Nc1ccc([N+](=O)[O-])cc1C(=O)Nc1ccccc1F,3.2,6.3,4.0,-0.1
Cc1ccc(-c2ncn(-c3ccc(Nc4ncc5ccc(-c6cn[nH]c6C)cc5n4)cc3)n2)cn1,0.2,42.6*,4.5,-0.2
COc1ccccc1C1CC(=O)c2c(ccc3ccccc23)N1 (configuration not stated),0.0,61.2*,3.5,0.0
CCOC(=O)c1c(NC(=O)c2ccc(S(=O)(=O)N3CC(C)CC(C)C3)cc2)sc2c1CCCC2 (configuration not stated),-0.6,-6.6,-4.5,0.1
O=C(NNC(=O)c1nn(-c2ccc(Cl)cc2)cc1O)c1ccc2ccccc2n1,-2.1,65.2*,69.4*,-1.0
COc1ccc(CNC(=O)CN(C)S(=O)(=O)c2ccc(OC)c(C)c2)cc1,1.5,-1.2,12.0,0.1
COc1ccc(C2C3=C(CC(C)(C)CC3=O)OC3=C2C(=O)CC(C)(C)C3)cc1O,-1.5,1.0,-5.4,-0.1
O=C(NC1CCCCCC1)/C(=C/c1ccco1)n1nnnc1-c1ccccc1,0.7,34.5*,7.3,0.3
Oc1ccccc1C(Nc1ncccn1)c1ccc2cccnc2c1O (configuration not stated),4.2,33.5*,28.4,-0.6
Cc1ccc(CN(CC(=O)O)S(=O)(=O)c2ccc(Cl)cc2)cc1,1.0,-6.8,-11.2,-0.1
COc1cc(C2C(C(=O)Nc3ccccc3)=C(C)Nc3ncnn32)ccc1OC(=O)c1ccccc1 (configuration not stated),0.1,3.3,11.3,0.6
Cc1cccc(C)c1NC(=O)C1(O)CCCCC1,-0.9,-6.7,3.7,0.0
c1cnc(Nc2nccc(NC3CC3)n2)cn1,-0.7,-15.7,12.3,0.2
COc1ccccc1NC(=O)CSc1nnc(-c2ccncc2)n1-c1ccccc1C,0.8,61.9*,1.4,0.0
C/C(=N\NC(=O)c1cnccn1)c1cccs1,-2.3,-14.1,-365.9,0.0
SMILES,GPR151 activ,TEAD-YAP inh,MITF primary,FBW7 activator
COc1ccc(NC(=O)C(=O)NCc2ccc(Cl)cc2)cc1Cl,0.7,1.9,8.5,0.3
Cc1ccccc1C(OCCN(C)C)c1ccccc1 (configuration not stated),-2.0,6.3,-14.2,1.9*!
Cc1ccc(-c2csc(NC(=O)c3ccc(S(=O)(=O)N4CCc5ccccc5C4)cc3)n2)o1,1.6,44.5*,-10.3,0.1
Cc1ccc(C2=NN(CC(=O)NCCCN3CCN(C)CC3)C(=O)CC2)cc1,1.0,-5.0,-4.4,0.1
N#CC1=C(N)Oc2ccc3ccccc3c2C1c1cccc(F)c1 (configuration not stated),-1.7,55.7*,0.8,0.0
COC(=O)C1=CN(CCc2ccccc2)C=C(C(=O)OC)C1c1ccc2c(c1)OCO2,0.0,-2.8,1.7,3.2*
O=C(CCC(=O)Nc1cc(C(F)(F)F)ccc1Cl)N/N=C\c1ccc(O)cc1O,1.5,43.7*,10.1,-0.5
CCOC(=O)c1sc2ncn(/N=C/c3ccco3)c(=O)c2c1C,1.1,2.5,11.0,-0.1
COc1ccc(-c2nc(NCCN3CCOCC3)c3ncn(-c4ccsc4)c3n2)cc1,0.7,50.6*,7.5,-0.1
